The source of these data is PubChem BioAssay (NCI).

This is part of a sample that, as a whole, favours compounds with a hit. Of some 83,000 tested, about 20% had one in any assay.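 Cell lines were cultured in 96-well plates, exposed to a single compound concentration, and assessed for percent growth 48 hours later.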 Unmarked numbers belong to inactive results. The source made the active and inactive calls. Rule for the calls: active = growth percent below 10; inactive = the rest.

Test systems include HT29 colon; SNB-75 CNS; SNB-19 CNS; U251 CNS; PC-3 prostate; SK-MEL-5 melanoma; UACC-62 melanoma; LOX IMVI melanoma; SK-MEL-28 melanoma; SK-MEL-2 melanoma.
Holding throughout (test): NCI-60 one-dose screen, 48 h (100 = growth as untreated, 0 = no growth, -100 = all killed)
What all share (conditions): 10 µM

As for `N=C1c2nc3n(c2C(=O)c2nc4n(c21)CCCC4)CCCC3`, the growth was -13.7% (active) in the test with HT29 colon; -97% (active) with SNB-75 CNS; 30% in the test with SNB-19 CNS; 50.7% with U251 CNS; 90.6% in the test on PC-3 prostate; -98% (active) in the test with SK-MEL-5 melanoma. For the same compound, the growth in the test with UACC-62 melanoma was -85.1% (active); in the test on LOX IMVI melanoma it was -68% (active); with SK-MEL-28 melanoma it was -67.2% (active); in the test on SK-MEL-2 melanoma it was 82.7%.

With `Cc1nc2ccccc2c(N)c1-c1cc(C)c2c(C)nc3ccccc3c2n1`, the growth with HT29 colon is -93.5% (active); with SNB-75 CNS it was -77.6% (active); in the test with SNB-19 CNS, 22.6%; with U251 CNS it was -76.6% (active); with PC-3 prostate, -18.5% (active); in the test on SK-MEL-5 melanoma it was 62.1%. Besides, the growth in the test on UACC-62 melanoma was 97%; in the test on LOX IMVI melanoma it was -84.7% (active); with SK-MEL-28 melanoma it was -90.7% (active); with SK-MEL-2 melanoma, 96.3%.

Turning to `O=C(Nc1ccncc1)C(=O)c1cn(S(=O)(=O)c2ccc(F)cc2)c2ccccc12`, the growth in the test with HT29 colon was 1.81% (active); in the test on SNB-75 CNS, 45%; in the test on SNB-19 CNS, 67.2%; with U251 CNS it was 19.4%; in the test with PC-3 prostate it was 27.4%; in the test with SK-MEL-5 melanoma it was 17.7%. For the same compound, the growth in the test on UACC-62 melanoma was 36.1%; in the test on LOX IMVI melanoma it was 38.3%; in the test with SK-MEL-28 melanoma it was 56.1%; with SK-MEL-2 melanoma, 11.2%.

Consider `O=C1ON=[N+](c2ccc(Cc3ccc([N+]4=NOC(=O)C4CN4CCOCC4)cc3)cc2)C1CN1CCOCC1` (stereo not given), for which the growth is 89.7% in the test with HT29 colon; 72.6% with SNB-75 CNS; 86.5% in the test with SNB-19 CNS; 62.8% with U251 CNS; 56.5% in the test with PC-3 prostate; 53.2% in the test with SK-MEL-5 melanoma. The growth in the test on UACC-62 melanoma was 53.4%; in the test with LOX IMVI melanoma it was 65%; in the test on SK-MEL-28 melanoma, 74.9%; with SK-MEL-2 melanoma, 78.6%.

Regarding `CCCCCCCCCCCCCCCCCC(=O)OCCCCCCC`, the growth in the test with HT29 colon was 102%; in the test with SNB-75 CNS, 98.3%; with SNB-19 CNS it was 116%; in the test with U251 CNS, 100%; in the test on PC-3 prostate it was 92.9%; with SK-MEL-5 melanoma, 110%. Moreover, the growth was 110% in the test with UACC-62 melanoma, 96.5% in the test with LOX IMVI melanoma, 122% with SK-MEL-28 melanoma and 127% with SK-MEL-2 melanoma.

`CCN(CC)CCCOCCCNc1cc(OC)cc2cccnc12`: the growth with HT29 colon is 96.1%; in the test with SNB-75 CNS it was 94.7%; in the test on SNB-19 CNS, 91.4%; with U251 CNS, 91.5%; with PC-3 prostate it was 86.6%; in the test with SK-MEL-5 melanoma, 96.4%. Besides, the growth was 82.1% with UACC-62 melanoma, 90.2% with LOX IMVI melanoma, 103% in the test with SK-MEL-28 melanoma and 107% in the test on SK-MEL-2 melanoma.

Consider `O=S(=O)(Nc1ccccn1)c1ccc(N=Nc2ccc(O)c3ncccc23)cc1`, for which the growth with HT29 colon was 79.5%; with SNB-75 CNS, -6.04% (active); in the test on SNB-19 CNS, 12%; in the test with U251 CNS, 0.16% (active); with PC-3 prostate, -5.46% (active); with SK-MEL-5 melanoma it was -4.96% (active). Further, the growth in the test on UACC-62 melanoma is -4.64% (active); in the test on LOX IMVI melanoma, 13.7%; in the test with SK-MEL-28 melanoma, 33.9%; in the test on SK-MEL-2 melanoma, -30.1% (active).

Consider `Cc1ccc(Nc2nnc(-c3cc(-c4ccncc4)n(-c4ccccc4)n3)s2)cc1`, for which the growth in the test with HT29 colon is 36.9%; in the test on SNB-75 CNS, 116%; in the test on SNB-19 CNS, 89.7%; with U251 CNS, 65.6%; in the test on PC-3 prostate, 56.1%; with SK-MEL-5 melanoma, 67.7%. Also, the growth in the test on UACC-62 melanoma is 83.9%; in the test on LOX IMVI melanoma it was 58.5%; with SK-MEL-28 melanoma it was 106%; in the test with SK-MEL-2 melanoma, 92.4%.

Turning to `CC(=O)OCc1cc(-c2nc3ccccc3[nH]c2=O)nn1-c1ccc(Cl)cc1`, the growth with HT29 colon was 104%; in the test on SNB-75 CNS it was 98.6%; with SNB-19 CNS, 89.4%; in the test with U251 CNS it was 100%; in the test with PC-3 prostate it was 99%; in the test with SK-MEL-5 melanoma, 97.8%. Besides, the growth in the test with UACC-62 melanoma is 89.3%; in the test with LOX IMVI melanoma, 102%; with SK-MEL-28 melanoma, 107%; in the test on SK-MEL-2 melanoma, 100%.

With `COc1ccc(C(=O)/C=C/c2cc(-c3cc(OC)c(OC)c(OC)c3)n[nH]2)cc1`, the growth with HT29 colon was 1.28% (active); with SNB-75 CNS, 43.6%; in the test on SNB-19 CNS it was 47.8%; in the test with U251 CNS, -2.19% (active); with PC-3 prostate, 20.5%; with SK-MEL-5 melanoma, 57.2%. The growth with UACC-62 melanoma is 52.3%; in the test on LOX IMVI melanoma, -11.6% (active); with SK-MEL-28 melanoma, 79.4%; in the test on SK-MEL-2 melanoma, 70.4%.

Take `COC(=O)C(=C\c1ccc2c(c1)OCO2)/C(=C/c1ccc2c(c1)OCO2)C(=O)OC`: the growth with HT29 colon is 88.9%; with SNB-75 CNS, 87.7%; in the test with SNB-19 CNS it was 106%; in the test on U251 CNS, 98.5%; in the test on PC-3 prostate it was 93.8%; in the test on SK-MEL-5 melanoma it was 101%. Moreover, the growth was 98.6% in the test with UACC-62 melanoma, 90.8% in the test with LOX IMVI melanoma, 103% with SK-MEL-28 melanoma and 102% in the test with SK-MEL-2 melanoma.

On to `COc1cc(C(=O)N2CCN(c3ccccc3OC)CC2)c(N)cc1OCCCN1CCN(c2ccccc2OC)CC1`, for which the growth in the test on HT29 colon was 98.2%; in the test on SNB-75 CNS, 104%; with SNB-19 CNS, 104%; in the test with U251 CNS, 96.6%; with PC-3 prostate, 69%; in the test with SK-MEL-5 melanoma, 44.4%. Further, the growth with UACC-62 melanoma is 79.4%; with LOX IMVI melanoma, 78.8%; with SK-MEL-28 melanoma it was 119%; with SK-MEL-2 melanoma, 83.2%.

Take `N#CCCN1C/C(=C/c2ccccc2)C(=O)/C(=C/c2ccccc2)C1`: the growth with HT29 colon was -48.5% (active); in the test on SNB-75 CNS, 62.1%; with SNB-19 CNS, 68%; with U251 CNS, -0.696% (active); in the test with PC-3 prostate it was 41.1%; in the test on SK-MEL-5 melanoma, 29%. The growth is 0.851% (active) in the test with UACC-62 melanoma, -65.5% (active) with LOX IMVI melanoma, 54.2% in the test with SK-MEL-28 melanoma and 62.3% in the test on SK-MEL-2 melanoma.
